High-throughput results (PubChem)
Mtb hypoxia inh: inhibitors of hypoxia-regulated fluorescent reporter in Mycobacterium tuberculosis | M. tuberculosis hypoxia-regulated fluorescent reporter, fluorescence | fluorescence inhibition, % (concentration not given with the values) | 0.1% of 300,000 active | AID 1159583; in the data active means fluorescence inhibition mostly above about 23%, no sharp cut-off; inactive means mostly below about 17%
BJeLR lethal: BJeLR cell viability loss. BJeLR (HRASV12) viability, CellTiter-Glo ATP luminescence, 48 h. inhibition, % (test concentration not listed). 0.17% of 300,000 active. AID 1554; in the data active means inhibition above about 50%
CCHF vOTU inh-1: CCHFV vOTU protease inhibition. Pep-AMC fluorescence. inhibition, % at 11.5 µM. 0.55% of 370,000 active. AID 651958
RecA intein inh: inhibitors of M. tuberculosis RecA intein splicing; P9WHJ3; cell-free RecA intein splicing, fluorescence; inhibition, % (test concentration not listed); 0.75% of 290,000 active; AID 2221; in the data active means inhibition above about 30%
Target sequence (P9WHJ3 whole entry, looked up): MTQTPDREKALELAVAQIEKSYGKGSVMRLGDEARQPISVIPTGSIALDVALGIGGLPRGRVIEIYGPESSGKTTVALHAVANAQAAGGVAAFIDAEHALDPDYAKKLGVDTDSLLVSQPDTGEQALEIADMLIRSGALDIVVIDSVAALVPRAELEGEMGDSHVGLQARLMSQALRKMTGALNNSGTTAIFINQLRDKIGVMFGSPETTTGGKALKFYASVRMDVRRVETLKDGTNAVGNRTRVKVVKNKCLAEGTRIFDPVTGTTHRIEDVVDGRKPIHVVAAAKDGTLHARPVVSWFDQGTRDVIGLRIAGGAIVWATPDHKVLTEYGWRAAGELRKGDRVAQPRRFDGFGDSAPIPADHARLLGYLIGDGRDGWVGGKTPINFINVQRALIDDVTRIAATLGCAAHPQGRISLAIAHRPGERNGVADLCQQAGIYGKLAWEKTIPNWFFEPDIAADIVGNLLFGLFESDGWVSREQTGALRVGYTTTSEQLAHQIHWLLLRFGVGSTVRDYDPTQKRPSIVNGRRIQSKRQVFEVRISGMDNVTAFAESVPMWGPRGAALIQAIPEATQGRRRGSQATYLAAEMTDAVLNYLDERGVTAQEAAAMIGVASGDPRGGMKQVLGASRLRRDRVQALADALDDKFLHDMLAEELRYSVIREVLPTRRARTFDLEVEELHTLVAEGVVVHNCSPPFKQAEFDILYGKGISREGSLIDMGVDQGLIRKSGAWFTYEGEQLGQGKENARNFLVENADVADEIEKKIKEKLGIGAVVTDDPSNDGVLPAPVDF
ugtP null kill: kills S. aureus RN4220 lacking UgtP. S. aureus RN4220 ugtP deletion, OD600 growth, 16 h. growth inhibition, % (test concentration not listed). 0.54% of 330,000 active. AID 1259309; in the data active means growth inhibition above about 68%
RN4220 kill: S. aureus RN4220 growth inhibition; OD600, 16 h; inhibition, % (concentration not given with the values); 0.33% of 330,000 active; AID 1259311; in the data active means inhibition above about 85%
CCHF vOTU inh-2: CCHFV vOTU protease inhibition, confirmation; shares compounds with CCHF vOTU inh-1; 17% of 1,900 active; inhibition, % at 11.5 µM; Recombinant CCHFV vOTU, Pep-AMC fluorescence
Hits are given with their value; . = inactive; / = no result given. Shown are actives, neighbours in structure and some others; about 1.6% of the full set was active somewhere. Unless noted, no stated cut-off is given here; in the data, active means inhibition above about 30%; inactive means the rest.

SMILES	Mtb hypoxia inh	BJeLR lethal	CCHF vOTU inh-1	RecA intein inh	ugtP null kill	RN4220 kill	CCHF vOTU inh-2
CCC(C)C1C(C#N)=C(N)Oc2n[nH]c(C)c21 (configuration not stated)	.	.	.	.	.	.	/
C=CCC(CC(=O)NCCO)C(=O)NC(COC(=O)C(CC=C)Cc1ccc(F)cc1)c1ccccc1 (configuration not stated)	.	/	/	/	.	.	/
O=C1NNC(c2ccccc2)=N/C1=C\c1ccccc1Cl	.	/	54	/	.	.	43
O=S(=O)(c1ccccc1)N(CC(F)(F)F)c1ccc(C(O)(C(F)(F)F)C(F)(F)F)cc1	/	/	34.0	/	/	/	.
CCOc1ccccc1N1CCN(C(=O)c2ccccc2)CC1	.	.	.	.	.	.	/
Nn1cnnc1N/N=C\c1ccc(-c2ccccc2[N+](=O)[O-])o1	/	.	97	.	/	/	.
Cc1ccc(CN2C(=O)C[C@@H](NC(=O)OCC3c4ccccc4-c4ccccc43)C/C=C\C2c2ccc(C)cc2)cc1 (some centres not stated)	.	/	32.2	/	.	.	.
CCOC(=O)C1(Cc2cccc(Cl)c2)CCCN(C(=O)c2ccco2)C1 (configuration not stated)	.	.	.	.	.	.	/
COCCn1c(SCC(=O)Nc2cccnc2Cl)nc2ccccc2c1=O	.	/	31	/	.	.	.
CC1CN=C(N(C)C)N1CCc1ccc(F)cc1 (configuration not stated)	.	/	/	/	.	.	/
CCn1nnnc1SCC(=O)N1N=C(c2cccs2)CC1c1cccs1 (configuration not stated)	.	/	29.5	/	.	.	.
CSc1ncc(Cl)c(C(=O)Nc2ccc(C)c(C)c2)n1	.	.	.	.	.	.	/
CCc1c(-c2cccc(F)c2)ncn1CCc1ccccc1OC	/	/	29.5	/	/	/	.
CC1=NN(c2ccccc2)C(=O)C1C=Nc1ccc(N(C)C)cc1 (configuration not stated)	.	.	30	/	.	.	.
Cc1ccc2c(c1C)-c1c(ccc(C)c1C)C(=O)C2=O	/	/	75.4	/	/	/	72.2
CCCCn1c(NC(=O)c2ccco2)c(C(=O)OCC)c2nc3ccccc3nc21	.	.	55.4	.	.	.	.
COc1cc(NCCCNC(C)C)c2nccc(C)c2c1	.	/	56.8	/	.	.	.
COc1cccc(/C=N/NC(=O)CNC(=O)C2COc3ccccc3O2)c1O (configuration not stated)	/	.	.	.	/	/	/
O=C(Oc1ccc([N+](=O)[O-])cc1)N1CCC(N2CCCCC2)CC1	.	.	.	.	.	.	/
CCN(C[C@H]1N[C@@](CC)(C(=O)OC)[C@H]2C(=O)N(Cc3ccccc3)C(=O)[C@@H]12)S(=O)(=O)c1ccc(OC)cc1	.	/	33	/	.	.	.
CN(CC(=O)Nc1ccccc1Cl)C(=O)COC(=O)c1ccc([N+](=O)[O-])s1	.	/	77.7	/	.	.	39.2
Cc1ccc(NC(=O)c2sccc2SCc2cccc(C(F)(F)F)c2)cc1	.	.	40.2	.	.	.	.
C[C@@H]1CCCCO[C@H](CN(C)Cc2ccc(Cl)c(Cl)c2)[C@H](C)CN([C@@H](C)CO)C(=O)c2cc(NC(=O)Nc3ccc(F)cc3)ccc2O1	/	/	31	/	/	/	.
CCCCCC(=O)Nc1cccc(C2=NOC3(C2)CC(C(N)=O)N(C(=O)CC)C3)c1 (configuration not stated)	.	/	/	/	.	.	/
O=C(NCCc1ccccc1Cl)[C@@H]1CCCN1C(=O)[C@@H](NS(=O)(=O)c1ccc(F)cc1F)C1CCCCC1	/	/	34	/	/	/	.
SMILES	Mtb hypoxia inh	BJeLR lethal	CCHF vOTU inh-1	RecA intein inh	ugtP null kill	RN4220 kill	CCHF vOTU inh-2
CCOC(=O)C(O)C(O)c1cccc(C(O)C(O)C(=O)OCC)c1 (configuration not stated)	.	/	/	/	.	.	/
O=S1(=O)C2CC3O[C@]2(CC3c2ccc(F)cc2)CN1Cc1ccc(Cl)cc1 (some centres not stated)	.	/	/	/	.	.	/
O=C1C(Cc2ccccc2)NCCCCC(c2ccc(Cl)cc2)N1Cc1ccccc1 (configuration not stated)	.	/	/	/	.	.	/
COC(=O)c1ccccc1NC(=O)COC(=O)C1CCCCC1	.	.	32.0	.	.	.	.
Cc1cccc(CN2CCN(CCCc3ccccc3)CC2)c1	.	.	/	.	.	.	/
CCOC(=O)C1C2COc3cc(OC)ccc3C2N2C(=O)N(c3ccc(Cl)cc3)C(=O)[C@@]12C (some centres not stated)	.	/	/	/	.	.	/
CC(O)C1CNC(=O)C(=O)N1CCC12CC3CC(CC(C3)C1)C2 (configuration not stated)	.	/	/	/	.	.	/
CCCCCCCCCCCCN1[C@@H](CC(=O)O)c2cc(F)ccc2S1(=O)=O	/	.	31.8	.	/	/	42.2
COc1cc(/C=C2/SC(N)=NC2=O)ccc1Oc1ccc([N+](=O)[O-])cc1[N+](=O)[O-]	.	.	.	.	.	.	/
Cc1ccc(NC(=O)c2cc(S(=O)(=O)N(C)C)ccc2N2CCCC2)cc1S(=O)(=O)N(C)C	.	.	.	.	.	.	/
